Composite z-score, composite Z-score and z-score data for five compounds are collected here from PubChem BioAssay.

SMILES strings stand for the structures. Calls of active or inactive are those of the source.

One test concerns the target Albumin (Bos taurus) (UniProt P02769). The experiment in a line: bovine serum albumin binders on microarray, profiling panel, artefact control for SMM control protein annotation, biochemical, small-molecule microarray, Alexa647 label, 635/667 nm fluorescence (AID 1118).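 Note: score merges 667 nm emission intensity and signal-to-noise per printed compound spot.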 Particulars: BSA-A647 binding, fluorescence 635 nm, higher = more signal.
Test [1] can be described thus: small-molecule microarray binders of probe aXIP, primary screen, biochemical, NeuroSMM set, 635/667 nm fluorescence (AID 1119).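 Note: probe is the protein aXip251-270 applied at 1 µg/mL to compound-printed slides; binding of probe to printed compounds measured as 667 nm fluorescence plus signal to noise.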 Particulars: higher = more signal, called active from +8 up or from −8 down.
Test [2] is described as follows: small-molecule binders of probe aNOTCH3, primary screen, biochemical, small-molecule microarray, 635/667 nm fluorescence (AID 1120).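 Note: probe is a biotin-tagged antibody raised against NOTCH3 rather than NOTCH3 protein; score merges spot fluorescence near 667 nm with spot signal to noise.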 Particulars: higher = more signal.
A short description of test [3]: small-molecule binders of probe aNOTCH2, primary screen, biochemical, small-molecule microarray, 635/667 nm fluorescence (AID 1121).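 Note: score merges feature fluorescence read at 667 nm with its signal to noise.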 The following applies: higher = more signal.
The target of test [4] is Carbonic anhydrase 2 (Homo sapiens) (UniProt P00918). Nature of the test: CAII small-molecule binders, profiling panel, biochemical, small-molecule microarray, Alexa647-labelled CAII (AID 1122). The following applies: CAII-A647 binding fluorescence, higher = more signal.
Test [5] is described as follows: COS7 lysate on small-molecule microarray, probe aHis, 635 nm (AID 1123).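 Note: z-score combines 667nm fluorescence intensity with signal-to-noise per printed compound spot.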 Particulars: COS7 cell lysate, fluorescence, higher = more signal.
A short description of test [6]: compound binding in COS7 lysate, probe aLAP1, primary screen, cell lysate, small-molecule microarray (AID 1124).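 Note: lysate comes from COS7 cells expressing LAP1 and is applied at 0.3 µg/mL; score merges spot fluorescence near 667 nm with signal-to-noise over triplicate slides.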 Particulars: probe aLAP1, fluorescence, higher = more signal.
For the next test, the system named is Sam68 (KHDRBS1). Nature of the test: Sam68 small-molecule binders, primary screen, biochemical, small-molecule microarray, 635 nm fluorescence (AID 1125).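 Note: score merges 667 nm channel intensity with signal to noise over triplicate slides.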 The following applies: small-molecule microarray binding, higher = more signal.
The test system of test [7] is Chordin-like protein 2 (CHRDL2). Nature of the test: CHRDL2 small-molecule binders, primary screen, biochemical, small-molecule microarray, 635 nm fluorescence (AID 1126).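 Note: printed compound slides probed with Chrdl2 protein at 4 µg/mL for 1 h at 4 C; score merges 667 nm emission intensity with signal to noise over three replicate slides.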 Particulars: small-molecule microarray binding, fluorescence 635 nm; higher = more signal.
The target of test [8] is Concanavalin-A (Canavalia ensiformis) (UniProt P02866). Nature of the test: ConA small-molecule binders, primary screen, artefact control for SMM control protein annotation, biochemical, small-molecule microarray, Alexa647 label, 635 nm (AID 1127).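 Note: z combines 667 nm emission intensity with signal-to-noise across three replicate slides.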 Particulars: ConA-A647 binding fluorescence, higher = more signal.
Chain of Concanavalin-A (Canavalia ensiformis) (P02866 whole entry, looked up): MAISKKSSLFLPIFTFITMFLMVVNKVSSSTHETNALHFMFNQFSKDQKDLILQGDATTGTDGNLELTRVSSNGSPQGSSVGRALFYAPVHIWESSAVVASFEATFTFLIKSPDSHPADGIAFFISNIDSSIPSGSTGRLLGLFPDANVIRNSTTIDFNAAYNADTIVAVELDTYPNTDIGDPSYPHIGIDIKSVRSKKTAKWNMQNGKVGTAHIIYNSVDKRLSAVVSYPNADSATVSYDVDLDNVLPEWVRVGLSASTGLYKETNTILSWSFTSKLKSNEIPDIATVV
Test [9] in a line: anti-His antibody binders, primary screen, artefact control for SMM control protein annotation, biochemical, small-molecule microarray, 635 nm fluorescence (AID 1128).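 Note: score merges feature fluorescence with signal-to-noise for each printed compound spot.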 Particulars: anti-His Alexa647 antibody binding, higher = more signal.
Test [10] has as its system Human papillomavirus type 1a E7 protein (residues 1-88). The experiment in a line: HPV1a E7 small-molecule binders, primary screen, biochemical, small-molecule microarray, residues 1-88, 635 nm (AID 1129). The following applies: small-molecule microarray binding, fluorescence 635 nm; higher = more signal.
Test [11] concerns the target Focal adhesion kinase 1 (Homo sapiens) (UniProt Q05397). The experiment in a line: small-molecule microarray binders of FAK, primary screen, biochemical, 635/667 nm fluorescence, BSA, DTT (AID 1130).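 Note: composite of spot emission at 667 nm and signal to noise over triplicate slides.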 Particulars: PTK2 binding, 635 nm fluorescence, higher = more signal.
For test [12], the system named is Fibrinogen (Alexa647-labelled). The experiment in a line: fibrinogen binders on compound microarrays, profiling panel, artefact control for SMM control-protein annotation, biochemical, small-molecule microarray, 635/667 nm fluorescence (AID 1131).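 Note: z-score merges 667 nm fluorescence with per-spot signal-to-noise over triplicate slides.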 The following applies: fibrinogen-A647 binding fluorescence, higher = more signal.
Test [13] addresses Follistatin (Homo sapiens) (UniProt P19883). The experiment in a line: follistatin binders on small-molecule microarrays, primary screen, biochemical, small-molecule microarray, 635/667 nm fluorescence (AID 1132). Particulars: FST binding, 635 nm fluorescence, higher = more signal.
Test [14] addresses Fibroblast growth factor 2 (Homo sapiens) (UniProt P09038). Nature of the test: FGF2 binders on small-molecule microarrays, primary screen, biochemical, small-molecule microarray, 635/667 nm fluorescence (AID 1133). Particulars: small-molecule microarray binding, FGF2, fluorescence 635/667; higher = more signal.
Test [15] is described as follows: mitochondrial membrane potential change in A549 cells, profiling panel, cell-based, JC-1 fluorescence, basal, 24 h, 100 nL (AID 1138).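 Note: A549 lung adenocarcinoma cells under basal conditions with no added stimulus; test concentration not given here.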 Particulars: higher = more signal.
The subject of a further test is Lefty1. The experiment in a line: Lefty1 binders on small-molecule microarrays, primary screen, biochemical, small-molecule microarray, 635/667 nm fluorescence (AID 1139). The following applies: small-molecule microarray binding, fluorescence 635/667; higher = more signal.
Test [16] has as its system wheat germ agglutinin (Triticum aestivum), Alexa647-labelled. The experiment in a line: wheat germ agglutinin binders on compound microarrays, profiling panel, artefact control for SMM control-protein annotation, biochemical, small-molecule microarray, 635/667 nm fluorescence (AID 1140).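 Note: score merges 667 nm feature emission with signal to noise over triplicate slides.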 Particulars: WGA-A647 binding, 635 nm fluorescence, higher = more signal.
For test [17], the target named is Luciferin 4-monooxygenase (Photinus pyralis) (UniProt P08659). The experiment in a line: firefly luciferase enzyme inhibitors, primary screen, biochemical, luminescence, purified enzyme, 2006 set (AID 1141).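 Note: cell-free assay with purified firefly luciferase at 100 ng per well in PBS; test concentration not given here.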 Particulars: SteadyGlo luminescence, 30 min, higher = more signal, called active from +8 up or from −8 down.
Chain of Luciferin 4-monooxygenase (Photinus pyralis) (P08659 whole entry, looked up): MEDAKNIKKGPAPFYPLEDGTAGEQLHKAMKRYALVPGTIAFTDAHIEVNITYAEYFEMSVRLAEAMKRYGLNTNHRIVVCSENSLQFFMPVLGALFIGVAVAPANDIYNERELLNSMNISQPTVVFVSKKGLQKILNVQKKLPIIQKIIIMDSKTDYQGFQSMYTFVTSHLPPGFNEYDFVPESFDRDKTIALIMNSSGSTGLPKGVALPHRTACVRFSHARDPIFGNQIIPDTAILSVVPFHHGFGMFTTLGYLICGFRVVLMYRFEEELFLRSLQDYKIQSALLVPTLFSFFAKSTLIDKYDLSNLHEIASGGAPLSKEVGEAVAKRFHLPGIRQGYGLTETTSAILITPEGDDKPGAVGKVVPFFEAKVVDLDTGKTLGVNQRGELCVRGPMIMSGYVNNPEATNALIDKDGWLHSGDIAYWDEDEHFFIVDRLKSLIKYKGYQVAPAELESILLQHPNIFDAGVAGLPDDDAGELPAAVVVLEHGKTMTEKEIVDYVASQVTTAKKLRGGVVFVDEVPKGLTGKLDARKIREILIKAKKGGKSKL

Chain of Fibroblast growth factor 2 (Homo sapiens) (P09038 whole entry, looked up): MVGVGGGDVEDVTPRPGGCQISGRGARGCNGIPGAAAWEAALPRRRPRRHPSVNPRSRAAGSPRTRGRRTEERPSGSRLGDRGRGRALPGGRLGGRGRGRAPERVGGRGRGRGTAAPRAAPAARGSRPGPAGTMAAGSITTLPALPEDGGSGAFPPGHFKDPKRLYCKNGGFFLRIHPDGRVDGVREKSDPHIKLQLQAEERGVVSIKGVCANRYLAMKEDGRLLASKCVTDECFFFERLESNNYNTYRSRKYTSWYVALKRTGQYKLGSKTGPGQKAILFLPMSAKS
Chain of Albumin (Bos taurus) (P02769 whole entry, looked up): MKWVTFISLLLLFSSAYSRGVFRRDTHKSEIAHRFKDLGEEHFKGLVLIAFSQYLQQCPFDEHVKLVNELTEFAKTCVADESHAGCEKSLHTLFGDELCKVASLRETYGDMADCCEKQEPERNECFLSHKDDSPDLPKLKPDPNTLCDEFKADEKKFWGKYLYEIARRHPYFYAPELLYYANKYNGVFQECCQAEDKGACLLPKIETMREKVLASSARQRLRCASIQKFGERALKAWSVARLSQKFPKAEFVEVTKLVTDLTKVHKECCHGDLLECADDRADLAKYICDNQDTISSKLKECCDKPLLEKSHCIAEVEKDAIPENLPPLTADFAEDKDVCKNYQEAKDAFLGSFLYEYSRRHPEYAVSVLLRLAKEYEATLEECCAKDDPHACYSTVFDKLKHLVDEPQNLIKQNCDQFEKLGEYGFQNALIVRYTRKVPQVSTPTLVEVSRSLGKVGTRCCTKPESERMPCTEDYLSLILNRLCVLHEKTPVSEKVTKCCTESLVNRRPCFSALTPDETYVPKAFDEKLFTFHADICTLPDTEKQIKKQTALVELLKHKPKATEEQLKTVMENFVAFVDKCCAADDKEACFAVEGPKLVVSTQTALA
Chain of Focal adhesion kinase 1 (Homo sapiens) (Q05397 whole entry, looked up): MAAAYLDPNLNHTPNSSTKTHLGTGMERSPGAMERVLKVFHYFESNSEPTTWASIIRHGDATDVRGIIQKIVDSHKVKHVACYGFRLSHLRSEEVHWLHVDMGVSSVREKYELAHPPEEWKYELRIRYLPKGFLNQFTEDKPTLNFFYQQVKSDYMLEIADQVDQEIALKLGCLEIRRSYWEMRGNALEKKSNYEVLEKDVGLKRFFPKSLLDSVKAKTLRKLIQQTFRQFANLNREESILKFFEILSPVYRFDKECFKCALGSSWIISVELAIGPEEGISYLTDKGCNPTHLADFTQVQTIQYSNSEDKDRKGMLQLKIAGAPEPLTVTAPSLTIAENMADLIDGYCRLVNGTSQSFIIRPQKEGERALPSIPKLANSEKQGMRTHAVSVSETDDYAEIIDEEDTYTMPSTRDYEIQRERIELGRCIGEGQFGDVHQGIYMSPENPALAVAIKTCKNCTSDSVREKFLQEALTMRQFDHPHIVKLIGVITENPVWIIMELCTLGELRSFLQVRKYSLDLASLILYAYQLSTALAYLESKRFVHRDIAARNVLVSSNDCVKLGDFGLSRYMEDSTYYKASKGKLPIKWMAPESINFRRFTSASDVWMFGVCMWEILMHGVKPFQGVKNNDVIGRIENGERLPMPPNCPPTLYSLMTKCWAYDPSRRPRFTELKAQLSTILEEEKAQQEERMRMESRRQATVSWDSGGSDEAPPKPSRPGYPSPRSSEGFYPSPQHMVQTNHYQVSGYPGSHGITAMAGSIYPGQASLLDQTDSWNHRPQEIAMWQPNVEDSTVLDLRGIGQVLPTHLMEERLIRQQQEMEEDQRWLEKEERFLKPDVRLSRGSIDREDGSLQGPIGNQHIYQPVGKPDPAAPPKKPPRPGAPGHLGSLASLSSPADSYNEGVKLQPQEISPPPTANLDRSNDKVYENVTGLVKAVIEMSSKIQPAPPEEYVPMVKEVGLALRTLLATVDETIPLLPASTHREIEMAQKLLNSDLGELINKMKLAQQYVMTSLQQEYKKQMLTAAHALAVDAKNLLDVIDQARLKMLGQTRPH
Chain of Follistatin (Homo sapiens) (P19883 whole entry, looked up): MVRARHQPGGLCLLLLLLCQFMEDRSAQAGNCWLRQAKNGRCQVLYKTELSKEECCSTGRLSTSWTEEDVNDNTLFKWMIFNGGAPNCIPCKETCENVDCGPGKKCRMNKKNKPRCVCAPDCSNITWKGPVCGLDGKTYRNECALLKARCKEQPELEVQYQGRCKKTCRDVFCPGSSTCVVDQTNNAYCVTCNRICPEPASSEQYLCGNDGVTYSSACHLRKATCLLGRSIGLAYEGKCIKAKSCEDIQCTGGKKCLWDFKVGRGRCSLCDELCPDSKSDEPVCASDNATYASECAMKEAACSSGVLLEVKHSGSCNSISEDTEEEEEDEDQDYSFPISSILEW

As to `COC(=O)c1c(CC[C@@H](CO)NC(=O)NCCn2cc(C3(O)CCCC3)nn2)oc(C(C)=O)c1C(=O)OC`, the composite z-score is 0.351 with Albumin (Bos taurus); -0.209 in test [2]; -0.128 in test [3]; 0.745 in test [4]; 0.603 in [5]; -0.108 in test [6]. Moreover, the composite z-score is 0.492 with Sam68 (KHDRBS1); -0.505 in [7]; -0.027 in test [8]; 0.828 in test [9]; 0.0881 in test [10]; 0.182 in test [11]. For the same compound, the composite z-score in [12] was 0.292; in test [13] it was -0.273; in test [14], 0.247; with Lefty1, 0.199; in test [16] it was 0.128. Further, in test [1], the composite Z-score was -0.79 (inactive). For the same compound, the z-score is -0.415 in test [15] and 0.7 (inactive) in test [17].

`CC[C@@H]1C=C(C(=O)O)[C@H](c2ccc(Br)cc2)N1S(=O)(=O)c1ccc(C)cc1`: the composite z-score with Albumin (Bos taurus) is 0.66; in [2], 0.167; in test [3] it was -0.0649; in test [4], 0.709; in [5], 2.01; in test [6] it was 0.98. Further, the composite z-score was 0.93 in the test on Sam68 (KHDRBS1); 0.173 in [7]; 0.882 in test [8]; 0.153 in [9]; 1.04 in [10]; 0.453 in [11]. Further, the composite z-score in test [12] is 0.886; in test [13], 0.076; in [14], -0.0934; in the test on Lefty1, 0.0429; in [16], 0.554. The composite Z-score in test [1] was 0.142 (inactive). The z-score in [15] was -0.785; in test [17] it was 0.942 (inactive).

Regarding `NC(=O)[C@@H]1[C@H]2C(=O)O[C@H](c3ccccc3)[C@H](c3ccccc3)N2[C@H](c2ccc(O)cc2)[C@@]12C(=O)Nc1ccccc12`, the composite z-score with Albumin (Bos taurus) was 0.257; in test [2] it was -0.288; in [3], -0.155; in [4], 0.75; in test [5], 2.37; in [6], 0.691. Besides, the composite z-score was 0.203 in the test with Sam68 (KHDRBS1); -1.73 in test [7]; -0.161 in test [8]; -0.393 in test [9]; -0.507 in [10]; 0.119 in test [11]. Besides, the composite z-score was -0.538 in test [12]; -0.5 in test [13]; -1.17 in test [14]; -0.827 in the test with Lefty1; 0.156 in test [16]. Moreover, the composite Z-score in test [1] is -0.622 (inactive). For the same compound, the z-score in test [15] was -1.11; in test [17] it was -0.366 (inactive).

Consider `COCCOC(=O)N1C(=O)[C@@]2(c3ccccc31)[C@H](C(=O)N1CCc3cc(OC)c(OC)cc3C1)[C@H]1C(=O)O[C@H](c3ccccc3)[C@H](c3ccccc3)N1[C@@H]2c1ccc(OCCO)cc1`, for which the composite z-score with Albumin (Bos taurus) was 0.843; in test [2], -0.0343; in test [3], -0.0903; in test [4] it was 0.486; in test [5], 2.59; in [6], 0.953. Also, the composite z-score in the test on Sam68 (KHDRBS1) is 1.32; in [7], 0.417; in [8] it was 1.09; in test [9], 2.67; in test [10], 1.22; in [11] it was 0.789. For the same compound, the composite z-score in [12] came to 0.896; in test [13], 1.25; in test [14], 1.1; with Lefty1 it was 0.492; in test [16], 0.722. In addition, in test [1], the composite Z-score is -0.386 (inactive). For the same compound, the z-score in [15] was -0.382; in test [17] it was -1.76 (inactive).

As to `CN1C(=O)C2C=CC(C(O)c3ccco3)N(Nc3ccccc3)C2C1=O` (stereo not given), the composite z-score in the test with Albumin (Bos taurus) was -0.152; in test [2] it was 0.0974; in [3] it was -0.0267; in test [4], 0.803; in test [5], -0.039; in test [6] it was 0.574. Further, the composite z-score with Sam68 (KHDRBS1) was 0.68; in test [7] it was 0.685; in [8], 0.477; in [9], 1.72; in [10], 0.103; in [11], -0.0653. The composite z-score in [12] was found to be 0.822; in test [13], 0.861; in test [14], 0.33; in the test on Lefty1, 0.332; in test [16], 0.594. The composite Z-score in test [1] was 0.472 (inactive). The z-score was 0.207 in test [15] and 0.0206 (inactive) in [17].
